Source: PubChem BioAssay (NCATS)
Inconclusive results are not listed. The source made the active and inactive calls. Unless noted, calls follow the shape of the dose curve; as a rule, active = well fitted curve in the direction sought with a large enough effect; inconclusive = small, poorly fitted or top-dose-only effect, or another doubt; inactive = no such curve, though single readings can be large; an effect the other way counts as inactive or inconclusive.

Key:
[1] = Quantitative high throughput screen for delayed death inhibitors of the malarial parasite plastid, 48 hour incubation (AID 488752); also: % is scaled to controls: 0 for no effect and ±100 for the full control effect; nearly all actives have a fitted effect of over 65% in size
How it was run: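 One-generation (48 h) growth assay: a decrease in luciferase signal from an integrated reporter in P. falciparum-infected red cells (0.1% parasitemia, 2% hematocrit) after compound exposure at 37 C indicates parasite inhibition.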

[2] = target: Thioredoxin reductase 1, cytoplasmic (Rattus norvegicus) (UniProt O89049); assay: qHTS Assay for Substrates of Mammalian Selenoprotein Thioredoxin Reductase 1 (TrxR1) (AID 488772);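 also: series mostly up to about 57 µM; 0% is about no effect; a drop in NADPH fluorescence below the no-compound background marks a TrxR1 substrate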
How it was run: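 In this dual-purpose format, potential substrates are identified from the first fluorescence read after selenite addition, not from the 8-minute delta. Rat enzyme is preincubated with NADPH and then with compound at ~22 deg C.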

[3] = target: Thioredoxin reductase 1, cytoplasmic (Rattus norvegicus) (UniProt O89049); assay: qHTS Assay for Inhibitors of Mammalian Selenoprotein Thioredoxin Reductase 1 (TrxR1) (AID 488773); conditions: Potency: inhibition;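 also: drop in NADPH fluorescence over an 8 min run after selenite addition; series mostly up to about 57 µM; % is scaled to controls: 0 for no effect and ±100 for the full control effect; nearly all actives have a fitted effect of over 40% in size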
How it was run: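 Inhibition is scored from the loss of NADPH fluorescence between first and last reads of an 8-min kinetic run. Selenite (400 uM) was the substrate, added after 15 min compound preincubation at room temperature.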

[4] = target: M-phase phosphoprotein 8 (Homo sapiens) (UniProt Q99549); assay: qHTS Validation Assay for Inhibitors for MPP8 Chromodomain Interactions with Methylated Histone Tails (AID 488949);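 also: AlphaScreen signal from MPP8 chromodomain bound to biotinylated H3K9me3 peptide; top concentration of the series differs between compounds; % is scaled to controls: 0 for no effect and ±100 for the full control effect; nearly all actives have a fitted effect of over 55% in size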
How it was run: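 AlphaScreen proximity signal from streptavidin donor and Ni-chelate acceptor beads (10 ug/mL each) reported binding of MPP8 to trimethyl-K9 H3(1-18) peptide, both at 50 nM. The complex formed 30 min before a 30 min compound exposure at room temperature, in PBS pH 7.4.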

[5] = target: Chromobox protein homolog 1 (Homo sapiens) (UniProt P83916); assay: qHTS Validation Assay for Inhibitors of HP1-beta Chromodomain Interactions with Methylated Histone Tails (AID 488953);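 also: loss of AlphaScreen luminescence from HP1-beta binding biotinylated H3K9me3 peptide; series mostly up to about 110 µM; % is scaled to controls: 0 for no effect and ±100 for the full control effect; nearly all actives have a fitted effect of over 50% in size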
How it was run: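 AlphaScreen proximity signal from streptavidin donor and nickel chelate acceptor beads (final 10 ug/mL) after 30 min dark incubation. Compounds had 30 min at room temperature with preformed complex of 50 nM HP1-beta and 50 nM b-H3(1-18)K9me3 in PBS pH 7.4 with 0.01% Tween-20.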

[6] = target: Methanococcus maripaludis chaperonin (MmCpn) (UniProt Q6LX38); assay: High-Throughput Screening for Modulators of Cytosolic Chaperonin Activity: MmCpn Primary Screen (AID 488978);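 also: 50 nM MmCpn enzyme hydrolysing 30 µM ATP at 37 °C; 0% is about no effect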
How it was run: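 ATPase activity of 50 nM MmCpn was assayed with 30 uM ATP, 10 minutes at 37C, after a 5 min compound preincubation at room temperature. ADP production was read as HTRF emission at 590 and 665 nm.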

[7] = target: Thyrotropin receptor (Homo sapiens) (UniProt P16473); assay: qHTS Assay for Antagonists of the Thyroid Stimulating Hormone Receptor (AID 488980); also: series mostly up to about 58 µM; 0% is about no effect
How it was run: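 Inhibition of cAMP raised by EC80 TSH (4 nM final) was read by HTRF, with lysate cAMP competing against cAMP-d2 for cryptate antibody after 30 min at room temperature. The cells were transfected HEK293 held in phosphodiesterase inhibitor RO 20-1724 at 70 uM.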

[8] = target: D(1A) dopamine receptor (Homo sapiens) (UniProt P21728); assay: HTS Assay for Allosteric Agonists of the Human D1 Dopamine Receptor: Primary Screen for Agonists (AID 488981); also: 0% is about no effect
How it was run: (§1)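 Calcium flux in an inducible, force-coupled HEK293 Trex D1 line (overnight at 30 C): agonist mode is the 180 s kinetic read after compound; potentiator mode is the following 180 s read after dopamine at EC20.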

[9] = target: D(1A) dopamine receptor (Homo sapiens) (UniProt P21728); assay: HTS Assay for Allosteric Agonists of the Human D1 Dopamine Receptor: Primary Screen for Potentiators (AID 488982); also: 0% is about no effect
How it was run: as §1

[10] = target: D(1A) dopamine receptor (Homo sapiens) (UniProt P21728); assay: HTS Assay for Allosteric Agonists of the Human D1 Dopamine Receptor: Primary Screen for Antagonists (AID 488983);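 also: calcium flux response to an EC80 dopamine challenge measured with no-wash dye; % is scaled to controls: 0 for no effect and ±100 for the full control effect; nearly all actives have a fitted effect of over 65% in size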
How it was run: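 Calcium-flux read-out in inducible HEK293 T-REx cells expressing D1, dye-loaded 30–90 min at room temperature. Kinetic reads: 180 s after compound (agonist phase), then 180 s after an EC80 dopamine challenge.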

[11] = Validation screen for small molecules that induce genotoxicity in human embryonic kidney (HEK293T) cells expressing luciferase-tagged ELG1 (AID 493106); also: 0% is about no effect
How it was run: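 ELG1-luciferase reporter readout (ONE-Glo, 30 min, room temperature) after 16 hr compound treatment at 37 °C of HEK293T cells at 2,000 per well. Rising luminescence flags genotoxic stress.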

[12] = target: Thyrotropin-releasing hormone receptor (Homo sapiens) (UniProt P34981); assay: qHTS for Small Molecule Agonists and Allosteric Enhancers of Human TRH Receptor: Validation Screen for Agonists (AID 493127;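 active = calcium activation more than 3 SD above the typical response in the agonist read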;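 also: intracellular calcium rise by fluo-8 fluorescence before TRH EC20 addition; 0% is about no effect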); conditions: TRH receptor agonist cell assay; at 2 µM; stronger effect = higher value
How it was run: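 Compound-evoked intracellular calcium release in fluo-8-loaded TRHR cells, read kinetically on FDSS (Ex 480/Em 530, 1 s/cycle) after 23 nL pintool transfer. Agonist phase preceded 10 nM TRH EC20 addition.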

[13] = Nrf2 qHTS screen for inhibitors: Validation (AID 493153; active = well fitted inhibition curve with a large enough effect in the main read-out, with a control signal flat, not every such curve was filed as active); conditions: viability change: measured here: cytotoxicity max response
How it was run: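 Concentration-response on A549 ARE_Fluc reporter cells exposed 18-24 h at 37 C, 5% CO2. Cytotoxicity read first by CellTiter-Fluor fluorescence (Ex 405/Em 525), then Nrf2 inhibition by BugLite luminescence after 15 min.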

[14] = qHTS for Inhibitors of Cell Surface uPA Generation: Validation Assay (AID 493164);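 also: RAW 264.7 macrophage cells exposed to compound for 18 h; 0% is about no effect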
How it was run: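 ATP-Lite luminescence read-out: ATP remains high when uPA activity-dependent LF translocation into the cytoplasm is blocked. RAW 264.7 cells, 18 h compound exposure at 37 C; 7-point titration, 2.45 nM to 38.3 uM final.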

[15] = target: Galactokinase (Homo sapiens) (UniProt P51570); assay: qHTS Validation Assay for Inhibitors of Human Galactokinase (GALK) (AID 493189); also: 0% is about no effect
How it was run: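 Inhibition was measured as remaining ATP, detected by luciferase luminescence after a 1 h room-temperature reaction. Final conditions: 5 nM GALK, 100 uM galactose, 35 uM ATP, pH 8.0 HEPES buffer.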

[16] = Validation screen for small molecules that induce DNA re-replication in SW480 colon adenocarcinoma cells (AID 504364); also: 0% is about no effect
How it was run: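 Image-based DNA content read-out: Hoechst stain 40 min, total nuclear fluorescence intensity (ex 405 nm, em 500-530 nm) after 48 h compound exposure of 250 SW480 cells/well at 37 C, 5% CO2, versus DMSO vehicle.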

[17] = target: Phosphoglycerate kinase, glycosomal (Trypanosoma brucei brucei) (UniProt P07378); assay: qHTS Validation Assay to Find Inhibitors of Phosphoglycerate Kinase (AID 504547);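 also: control wells lack PGK and mark full inhibition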
How it was run: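 Luminescence end-point (Kinase-Glo Plus, 10 min) after a 60 min room-temperature coupled reaction. GAPDH at 100nM final supplies 1,3-BPG to PGK. Buffer: 100mM TEA pH 7.6, 5mM MgCl2, 0.01% Tween-20. Wells lacking PGK served as controls.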

[18] = target: phosphoglycerate mutase (Leishmania major) (UniProt Q4Q090); assay: qHTS Validation Assay to Find Inhibitors of Phosphoglycerate Mutase (AID 504548); also: series mostly up to about 58 µM; % is scaled to controls: 0 for no effect and ±100 for the full control effect
How it was run: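 Lm PGAM at 1.25 nM final with substrate in 100 mM TEA pH 7.6, 5 mM MgCl2, 0.01% Tween-20; 45 min at room temperature. Kinase-GloPlus added, 10 min, end-point luminescence read.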

[19] = target: Ubiquitin carboxyl-terminal hydrolase 1 (Homo sapiens) (UniProt O94782); assay: Inhibitors of USP1/UAF1: Pilot qHTS (AID 504865);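 also: rhodamine fluorescence freed from ubiquitin-rhodamine substrate followed over time; top concentration of the series differs between compounds; % is scaled to controls: 0 for no effect and ±100 for the full control effect; nearly all actives have a fitted effect of over 35% in size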
How it was run: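 Deubiquitinase activity followed as kinetic rhodamine fluorescence release from 150 nM Ub-Rho. 1 nM USP1/UAF1 with compound, after 15 min room-temperature preincubation, in HEPES pH 7.8 buffer containing TCEP, EDTA, BSA and Tween-20.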

[20] = target: Voltage-gated inwardly rectifying potassium channel KCNH2 (Homo sapiens) (UniProt Q12809); assay: qHTS Assay for Small Molecule Inhibitors of the Human hERG Channel Activity (AID 588834);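 also: potency is read from the fitted curve at half-maximal effect; lower thallium flux fluorescence means stronger hERG block; nearly all actives have a fitted effect of over 50% in size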
How it was run: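 hERG block measured as reduced thallium-dye (FluxOR) fluorescence after stimulation buffer addition, read over 2 min. Cells were hERG-BacMam-transduced U2OS exposed to compound ~10 min […]; concentration-response fitted with Hill equation for AC50.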

[21] = target: Glutaminase kidney isoform, mitochondrial (Homo sapiens) (UniProt O94925); assay: qHTS for Inhibitors of Glutaminase (GLS): LOPAC Validation (AID 624146);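 also: glutamate product detected by oxidase and peroxidase coupled Amplex red fluorescence gain; series mostly up to about 46 µM; % is scaled to controls: 0 for no effect and ±100 for the full control effect; nearly all actives have a fitted effect of over 60% in size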
How it was run: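 hKGA in 45 mM KH2PO4 pH 8.2, 0.02% Tween-20 with pin-transferred compounds; 1 mM L-glutamine (stock) plus glutamate oxidase/HRP/Amplex Red coupling added. Fluorescence read initially and after 30 min at RT.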

[22] = qHTS of Trypanosoma Brucei Inhibitors: LOPAC Validation (AID 624147); also: 0% is about no effect
How it was run: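 Glycolytic pyruvate kinase of T. brucei was incubated with substrate, test compound and 130 uM ADP for 45 minutes at room temperature. Luminescent Kinase-Glo Plus signal was measured after 10 minutes.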

[23] = target: Glucagon-like peptide 1 receptor (Homo sapiens) (UniProt P43220); assay: qHTS of GLP-1 Receptor Agonists: LOPAC Validation (AID 624148);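 also: luminescence from a luciferase reporter switched on by cAMP; 0% is about no effect; higher luminescence signal means agonism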
How it was run: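 Agonism scored as increased luciferase luminescence driven by cAMP in HEK293 clones carrying GLP-1R. Cells settled 12 hours, received compound for 4-6 hr at 37 deg C, 5% CO2, and were read after 12 min detection reagent at RT.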

[24] = qHTS of Nrf2 Activators: LOPAC Validation (AID 624149); also: 0% is about no effect
How it was run: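 Luciferase signal from ARE activation, read with Steady-Glo after 30 min at room temperature. Compounds were pin-transferred onto AREc32_Fluc cells (1000/well, OPTI-MEM/5% FBS, seeded overnight) and left 24 hr at 37 deg C.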

[25] = HTS Assay for Allosteric Antagonists of the Human D2 Dopamine Receptor: Hit Validation in HTRF (AID 624455);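 also: stable D1 dopamine receptor cell line scored for blocking the D1 response; % is scaled to controls: 0 for no effect and ±100 for the full control effect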
How it was run: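 Inhibition of the D1-mediated response was measured by HTRF. Cells used were a line stably expressing the D1 dopamine receptor.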

[26] = target: T1, Hexokinase-4 (Homo sapiens) + Glucokinase regulatory protein (Homo sapiens) (UniProt P35557+Q14397); assay: qHTS assay for inhibitors of recombinant human GCK-GKRP interaction: Diaphorase-coupled assay (AID 743205)
How it was run: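 A kinetic fluorescence read (Ex 525/Em 590 nm, every minute for 30 minutes) tracked resorufin from a G6PDH-diaphorase coupled GCK reaction. It contained 10 nM GST-GCK, 10 nM FLAG-GKRP, 5 mM glucose, 0.4 mM ATP in Hepes pH 7.6. Normalized to with/without-enzyme DMSO controls.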

[27] = target: T1, Hexokinase-4 (Homo sapiens) + Glucokinase regulatory protein (Homo sapiens); assay: qHTS assay for inhibitors of recombinant human GCK-GKRP interaction: HTRF assay (AID 743207);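 also: 0% = DMSO with GCK present and -100% = DMSO wells lacking GCK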
How it was run: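 After 60 min equilibration at room temperature with anti-FLAG XL665 and anti-GST antibodies, FRET ratio (665/615 nm, excitation 320 nm) was read. Proteins: GST-GCK and FLAG-GKRP, each 5 nM, plus 2 uM S6P, pH 7.1 buffer; GCK-free wells define minimum signal.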

[28] = qHTS Assay for Identifying Gametocytocidal Compounds (AID 743244);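 also: % is scaled to controls: 0 for no effect and ±100 for the full control effect; actives lower the fluorescent signal which means gametocytes are killed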; conditions: P. falciparum 3D7 stage III-V gametocytes, alamarBlue, 72 h; max response: stronger effect = lower value
How it was run: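 3D7 gametocytes, stages III–V, 20,000/well; cpd 72 h, 37 °C/5% CO2; + alamarBlue 24 h; fluor. Ex 525/Em 598.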

[29] = Natriuretic polypeptide receptor (hNpr1) antagonism - Pilot counterscreen GloSensor control cell line (AID 1347045; calls by dose curve; also: series mostly up to about 38 µM; % is scaled to controls: 0 for no effect and ±100 for the full control effect)
How it was run: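 Control counterscreen: luciferase cGMP-biosensor HEK293 cells (no Npr1) received compound for 30 min at room temperature after GloSensor substrate loading. Luminescence was measured before and 20 min after soluble guanylyl cyclase activation by 50 uM nitroprusside.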

[30] = target: Atrial natriuretic peptide receptor 1 (Homo sapiens) (UniProt P16066); assay: Natriuretic polypeptide receptor (hNpr1) antagonism - Pilot screen (AID 1347049; calls by dose curve;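 also: HEK293 cells with hNpr1 and GloSensor cGMP luciferase stimulated by 0.1 nM hNppA; agonist-evoked cGMP luminescence read 20 min after hNppA addition; series mostly up to about 58 µM; % is scaled to controls: 0 for no effect and ±100 for the full control effect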)
How it was run: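 Receptor antagonism read as cGMP-dependent luminescence in hNpr1/pGS-40F HEK293 cells: pre-read after 30 min compound exposure, post-read 20 min after hNppA agonist at 0.1 nM final, all at room temperature, protected from light; A-71915 titration as control.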

[31] = target: Atrial natriuretic peptide receptor 2 (Homo sapiens) (UniProt P20594); assay: Natriuretic polypeptide receptor (hNpr2) antagonism - Pilot subtype selectivity assay (AID 1347050; calls by dose curve; also: % is scaled to controls: 0 for no effect and ±100 for the full control effect)
How it was run: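 Antagonist mode: compounds (LOPAC1280, seven 1:5 dilutions) added 30 min before 1 nM hNppC stimulation of hNpr2-HEK293 cGMP-sensor cells; luminescence read before and 20 min after agonist at ambient temperature.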

[32] = target: Parathyroid hormone/parathyroid hormone-related peptide receptor (Homo sapiens) (UniProt Q03431); assay: qHTS for PTHR1 Agonists: Optimization Screen against the NCGC LOPAC library (AID 1347079);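 also: GloSensor cAMP luminescence in HEK-293 GP2 cells expressing human PTHR1 with IBMX; 0% is about no effect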
How it was run: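 HEK-293 GP2 cells, PTHR1 + GloSensor cAMP; 3000 cells/well, o/n. Luciferin + IBMX 0.5mM each (stock), 1 hr 37C. Cpd titration, 1 hr 37C. Lum after 15 min RT. Ctrl M-PTH(1-15) top 10uM.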

[33] = test system: Zika virus NS2B-NS3 protease; assay: Primary screen GU AMC qHTS for Zika virus inhibitors (AID 1347154);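 also: 0% = no-inhibitor control and -100% = no-enzyme control; nearly all actives have a fitted effect of over 70% in size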
How it was run: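 Fluorogenic AMC-substrate cleavage by noncovalent NS2B-NS3 protease complex (25 nM, pH 8.0 Tris buffer with Tween 20) followed for 15 minutes at room temperature (~20% conversion). Percent inhibition from ex340/em450 signal change, fitted by 4-parameter Hill equation.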

[34] = target: Single-stranded DNA cytosine deaminase (Homo sapiens) (UniProt Q9GZX7); assay: Validation qHTS assay for inhibitors of Activation Induced Cytidine Deaminase (AID): AID signal (AID 1347429)
How it was run: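 Compounds (final up to 114 uM) preincubated with AID plus UDG; 250 nM DJC20/DJC23 substrate mix (4x stock) added, 4 hr at room temperature, then NaOH, 30 min. Read 1 fluorescence at 540 nm excitation, 590 nm emission.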

Sequence of D(1A) dopamine receptor (Homo sapiens) (P21728 whole entry, looked up): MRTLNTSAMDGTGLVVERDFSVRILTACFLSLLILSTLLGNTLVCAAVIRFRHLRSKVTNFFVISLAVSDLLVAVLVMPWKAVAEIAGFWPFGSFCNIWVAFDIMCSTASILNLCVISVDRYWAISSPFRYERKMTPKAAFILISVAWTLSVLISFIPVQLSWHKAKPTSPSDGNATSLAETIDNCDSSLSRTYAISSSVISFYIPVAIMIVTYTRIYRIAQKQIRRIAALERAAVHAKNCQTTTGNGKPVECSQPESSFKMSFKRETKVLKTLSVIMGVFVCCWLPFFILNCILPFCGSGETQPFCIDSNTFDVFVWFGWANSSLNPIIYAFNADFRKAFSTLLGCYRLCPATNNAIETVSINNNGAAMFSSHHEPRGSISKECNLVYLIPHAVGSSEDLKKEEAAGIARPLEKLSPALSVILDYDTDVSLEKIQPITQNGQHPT
Sequence of Thioredoxin reductase 1, cytoplasmic (Rattus norvegicus) (O89049 whole entry, looked up): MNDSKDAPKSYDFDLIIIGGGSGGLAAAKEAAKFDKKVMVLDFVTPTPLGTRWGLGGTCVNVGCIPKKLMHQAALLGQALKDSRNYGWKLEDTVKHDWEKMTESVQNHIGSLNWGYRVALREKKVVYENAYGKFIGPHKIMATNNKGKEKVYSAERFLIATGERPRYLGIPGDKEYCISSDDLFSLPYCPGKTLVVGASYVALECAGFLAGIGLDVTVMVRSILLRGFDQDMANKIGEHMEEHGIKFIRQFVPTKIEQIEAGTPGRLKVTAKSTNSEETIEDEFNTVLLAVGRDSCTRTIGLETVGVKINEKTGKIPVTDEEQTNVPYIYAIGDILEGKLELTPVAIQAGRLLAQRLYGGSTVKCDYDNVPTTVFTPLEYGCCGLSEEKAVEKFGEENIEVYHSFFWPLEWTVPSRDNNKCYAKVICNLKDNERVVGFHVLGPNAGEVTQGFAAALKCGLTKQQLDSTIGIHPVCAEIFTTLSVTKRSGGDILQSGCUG
Sequence of M-phase phosphoprotein 8 (Homo sapiens) (Q99549 whole entry, looked up): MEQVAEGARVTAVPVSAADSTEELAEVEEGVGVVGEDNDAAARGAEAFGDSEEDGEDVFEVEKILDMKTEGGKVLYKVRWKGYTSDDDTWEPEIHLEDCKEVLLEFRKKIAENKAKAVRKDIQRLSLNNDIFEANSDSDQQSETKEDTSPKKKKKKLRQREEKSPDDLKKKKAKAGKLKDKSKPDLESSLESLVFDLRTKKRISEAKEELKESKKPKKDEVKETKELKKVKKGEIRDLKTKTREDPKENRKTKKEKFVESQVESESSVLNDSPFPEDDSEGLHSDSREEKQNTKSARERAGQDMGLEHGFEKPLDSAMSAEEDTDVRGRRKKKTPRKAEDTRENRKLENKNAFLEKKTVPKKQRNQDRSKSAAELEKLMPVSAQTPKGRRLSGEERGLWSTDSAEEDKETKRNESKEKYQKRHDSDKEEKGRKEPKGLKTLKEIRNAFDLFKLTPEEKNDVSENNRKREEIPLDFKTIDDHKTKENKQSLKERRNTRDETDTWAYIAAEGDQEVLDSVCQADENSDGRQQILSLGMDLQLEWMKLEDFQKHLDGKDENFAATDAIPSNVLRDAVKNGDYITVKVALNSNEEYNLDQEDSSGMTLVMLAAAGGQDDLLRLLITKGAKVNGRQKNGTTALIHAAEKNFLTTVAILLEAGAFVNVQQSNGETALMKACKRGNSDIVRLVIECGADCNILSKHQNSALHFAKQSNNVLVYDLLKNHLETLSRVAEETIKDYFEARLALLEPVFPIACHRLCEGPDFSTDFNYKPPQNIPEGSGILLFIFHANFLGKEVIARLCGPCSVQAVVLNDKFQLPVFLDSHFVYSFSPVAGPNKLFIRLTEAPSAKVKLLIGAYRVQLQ
T1 sequence (P35557 whole entry, looked up): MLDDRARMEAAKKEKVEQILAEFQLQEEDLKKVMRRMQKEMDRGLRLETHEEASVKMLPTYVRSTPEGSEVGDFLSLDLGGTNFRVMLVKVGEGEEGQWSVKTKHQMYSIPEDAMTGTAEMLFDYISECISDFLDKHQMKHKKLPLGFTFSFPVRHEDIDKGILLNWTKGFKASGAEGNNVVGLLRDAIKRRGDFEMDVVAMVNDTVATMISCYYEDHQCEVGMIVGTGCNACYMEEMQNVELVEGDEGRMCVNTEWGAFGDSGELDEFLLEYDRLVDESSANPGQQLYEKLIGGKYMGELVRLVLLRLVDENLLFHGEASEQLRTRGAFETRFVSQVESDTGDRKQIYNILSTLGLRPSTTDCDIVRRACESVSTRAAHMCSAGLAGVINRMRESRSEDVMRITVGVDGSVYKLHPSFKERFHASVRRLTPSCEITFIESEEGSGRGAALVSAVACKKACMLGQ
T1 sequence (Q14397 whole entry, looked up): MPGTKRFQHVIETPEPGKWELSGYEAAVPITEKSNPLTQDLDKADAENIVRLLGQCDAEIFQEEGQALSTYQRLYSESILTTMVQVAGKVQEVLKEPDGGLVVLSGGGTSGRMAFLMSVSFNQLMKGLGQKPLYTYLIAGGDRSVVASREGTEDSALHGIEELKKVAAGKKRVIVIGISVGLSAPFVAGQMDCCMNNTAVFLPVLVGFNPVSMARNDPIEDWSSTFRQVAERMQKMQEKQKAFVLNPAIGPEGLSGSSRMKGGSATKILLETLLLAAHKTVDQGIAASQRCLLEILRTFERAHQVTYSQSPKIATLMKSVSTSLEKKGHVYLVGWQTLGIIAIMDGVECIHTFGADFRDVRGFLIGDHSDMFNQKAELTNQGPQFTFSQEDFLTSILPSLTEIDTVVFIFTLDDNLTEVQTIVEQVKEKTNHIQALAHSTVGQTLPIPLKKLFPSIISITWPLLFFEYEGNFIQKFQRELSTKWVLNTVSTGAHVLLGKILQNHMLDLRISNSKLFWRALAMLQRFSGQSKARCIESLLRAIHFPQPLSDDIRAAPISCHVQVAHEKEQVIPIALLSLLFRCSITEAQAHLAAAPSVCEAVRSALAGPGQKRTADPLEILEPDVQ
Sequence of Glutaminase kidney isoform, mitochondrial (Homo sapiens) (O94925 whole entry, looked up, canonical isoform): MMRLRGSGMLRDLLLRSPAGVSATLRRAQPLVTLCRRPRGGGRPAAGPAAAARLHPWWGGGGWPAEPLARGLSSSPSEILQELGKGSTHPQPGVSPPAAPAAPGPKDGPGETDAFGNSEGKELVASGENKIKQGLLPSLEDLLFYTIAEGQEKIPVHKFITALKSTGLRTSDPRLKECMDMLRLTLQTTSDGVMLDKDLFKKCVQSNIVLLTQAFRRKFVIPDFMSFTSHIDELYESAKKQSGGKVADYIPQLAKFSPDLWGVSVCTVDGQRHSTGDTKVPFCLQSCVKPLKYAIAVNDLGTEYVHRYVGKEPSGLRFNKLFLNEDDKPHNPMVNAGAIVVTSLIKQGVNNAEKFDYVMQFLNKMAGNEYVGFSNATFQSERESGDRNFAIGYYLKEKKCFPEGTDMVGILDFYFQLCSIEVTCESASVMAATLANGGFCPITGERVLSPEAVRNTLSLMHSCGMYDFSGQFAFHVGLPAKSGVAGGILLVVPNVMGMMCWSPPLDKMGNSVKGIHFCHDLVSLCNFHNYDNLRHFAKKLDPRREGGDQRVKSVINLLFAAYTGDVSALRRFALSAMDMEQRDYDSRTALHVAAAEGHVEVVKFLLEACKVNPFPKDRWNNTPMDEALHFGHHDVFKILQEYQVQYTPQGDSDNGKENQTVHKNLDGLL
Sequence of Thyrotropin-releasing hormone receptor (Homo sapiens) (P34981 whole entry, looked up): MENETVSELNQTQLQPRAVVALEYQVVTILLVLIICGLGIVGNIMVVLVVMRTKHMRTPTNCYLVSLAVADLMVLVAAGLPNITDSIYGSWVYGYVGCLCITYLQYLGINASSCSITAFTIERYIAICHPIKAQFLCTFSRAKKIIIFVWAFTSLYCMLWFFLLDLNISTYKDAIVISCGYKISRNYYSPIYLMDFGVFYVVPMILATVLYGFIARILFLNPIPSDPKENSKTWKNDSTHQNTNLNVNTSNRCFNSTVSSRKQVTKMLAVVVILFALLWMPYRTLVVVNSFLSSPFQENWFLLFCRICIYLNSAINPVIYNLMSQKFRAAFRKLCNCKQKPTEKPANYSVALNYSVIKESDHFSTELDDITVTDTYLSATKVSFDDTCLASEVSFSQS
Sequence of Glucagon-like peptide 1 receptor (Homo sapiens) (P43220 whole entry, looked up): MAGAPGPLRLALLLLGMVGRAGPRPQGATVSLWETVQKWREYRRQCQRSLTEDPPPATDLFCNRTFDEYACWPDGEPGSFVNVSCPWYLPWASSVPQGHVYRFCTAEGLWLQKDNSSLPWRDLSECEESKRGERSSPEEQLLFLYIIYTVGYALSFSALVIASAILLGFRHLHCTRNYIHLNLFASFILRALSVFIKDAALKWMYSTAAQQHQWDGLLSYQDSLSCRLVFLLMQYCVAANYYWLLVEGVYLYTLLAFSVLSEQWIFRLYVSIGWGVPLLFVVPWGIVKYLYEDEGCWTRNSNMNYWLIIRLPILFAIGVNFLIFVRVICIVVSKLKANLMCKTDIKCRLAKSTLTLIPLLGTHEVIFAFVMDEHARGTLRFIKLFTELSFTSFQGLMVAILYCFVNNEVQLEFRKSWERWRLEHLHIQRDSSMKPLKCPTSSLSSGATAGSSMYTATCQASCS
Sequence of Single-stranded DNA cytosine deaminase (Homo sapiens) (Q9GZX7 whole entry, looked up): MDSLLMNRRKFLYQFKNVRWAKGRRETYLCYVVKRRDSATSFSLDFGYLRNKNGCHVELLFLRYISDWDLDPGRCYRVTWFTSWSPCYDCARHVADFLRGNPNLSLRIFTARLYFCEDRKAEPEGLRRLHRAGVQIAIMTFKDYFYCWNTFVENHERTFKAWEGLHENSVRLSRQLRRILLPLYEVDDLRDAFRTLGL
Sequence of Chromobox protein homolog 1 (Homo sapiens) (P83916 whole entry, looked up): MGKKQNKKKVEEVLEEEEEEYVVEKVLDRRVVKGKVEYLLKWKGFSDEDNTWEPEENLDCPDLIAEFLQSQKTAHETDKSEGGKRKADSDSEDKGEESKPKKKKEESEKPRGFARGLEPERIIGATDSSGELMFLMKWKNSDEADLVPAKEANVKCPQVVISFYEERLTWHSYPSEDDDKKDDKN

C1CCC(N=C(NC23CC4CC(CC(C4)C2)C3)N2CCOCC2)CC1
active: Potency [20] 11.2 µM
4.19%: viability change [13]
inactive: Potency [1] | outcome [2] | Potency [3] | Potency [4] | Potency [5] | outcome [6] | outcome [7] | outcome [8] | outcome [9] | outcome [10] | Potency [11] | activation [12] 1.31% | outcome [13] | outcome [14] | outcome [15] | outcome [16] | Potency [17] | outcome [18] | Potency [19] | Potency [21] | outcome [22] | outcome [23] | outcome [24] | outcome [25] | outcome [26] | outcome [27] | max response [28] 10.5% | Potency [29] | Potency [30] | Potency [31] | outcome [32] | Potency [33] | Potency [34]
